From PubChem BioAssay
Cycloheximide cs – Cycloheximide Counterscreen for Small Molecule Inhibitors of Shiga Toxin; cell reporter, cycloheximide protein synthesis inhibition counterscreen; max response, %; hit rate 12% among 300,000; in the data active means max response mostly above about 13%, no sharp cut-off; inactive means mostly below about 14%; further: read at 38.3 µM for the half of the compounds with a filed dose
Shiga inhibitor – A qHTS for Small Molecule Inhibitors of Shiga Toxin. Vero cells, Shiga toxin protein synthesis inhibition reporter. inhibition, % at 38.7 µM. hit rate 9.2% among 290,000. AID 2315, 2010; in the data active means inhibition mostly above about 28%, no sharp cut-off; inactive means mostly below about 43%
Pf growth 48h – Primary qHTS for delayed death inhibitors of the malarial parasite plastid, 48 hour incubation | hit rate 5.9% among 310,000 | P. falciparum luciferase growth in erythrocytes, 48 h | Potency, µM (series often up to 28.7 µM), usual class: inhibitors | AID 504832, 2011
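Erythrocytes infected with P. falciparum carrying an integrated firefly luciferase reporter (2% hematocrit, 0.1% parasitemia final) were exposed to compounds in RPMI 1640 with 0.5% Albumax at 37 C, 5% CO2. Growth inhibition was scored as reduced luminescence.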
Pf growth 96h – Primary qHTS for delayed death inhibitors of the malarial parasite plastid, 96 hour incubation; P. falciparum luciferase reporter growth, 96 h; Potency, µM (titrated, usually from 28.7 µM), hits mostly inhibitors; hit rate 6.9% among 320,000; AID 504834, 2011
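Two-generation exposure (96 h) targets delayed-death phenotype. Reporter parasites carrying integrated firefly luciferase, in red cells at 2% hematocrit and 0.05% parasitemia final, kept at 37 C, 5% CO2; luminescence loss indicates inhibition.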
Of the large screens only hits and unclear results are named; the others gave an inactive call. Only some compounds are listed: those with a hit (about 21% of all), similar ones and a draw of the others. Unless noted, the call rests on the fitted dose curve; in most records, active means well fitted inhibition curve with a large enough effect; inconclusive means small, poorly fitted or top-dose-only effect, or another doubt; inactive means no such curve, though single readings can be large or run the other way.

CC(c1nnc(SCC(=O)c2c(N)n(C3CC3)c(=O)[nH]c2=O)n1-c1ccc(F)cc1)N(C)C (stereo not drawn)	Pf growth 96h inconclusive (no result: Cycloheximide cs, Shiga inhibitor)
CCOc1cc(S(=O)(=O)NC2CCCCCC2)ccc1F	Shiga inhibitor 41 (no result: Pf growth 96h)
C/C(=N\NC(=S)Nc1ccccc1)C1Cc2ccccc2C(=O)O1 (stereo not drawn)	Cycloheximide cs 51.1, Shiga inhibitor 82.1, Pf growth 48h 10.4µM, Pf growth 96h inconclusive
CSc1nnc(-c2ccccc2Cl)o1	Cycloheximide cs 29, Shiga inhibitor 88 (no result: Pf growth 48h)
O=C(Nc1ccccc1)c1ccc2ccccc2n1	Cycloheximide cs 49.3, Shiga inhibitor 93.6
NC(=O)c1nc(-c2cccs2)nc2c1[nH]c(=O)n2-c1ccc(F)cc1	none
Clc1ccccc1C1CC(c2ccccc2)Nc2ncnn21 (stereo not drawn)	Pf growth 48h inconclusive
O=C(COc1ccccc1Cl)Nc1ccc(Cl)cn1	Cycloheximide cs 39, Shiga inhibitor 63, Pf growth 96h 10µM
Cc1ccc(S(=O)(=O)N(CC(=O)NCC2CCCO2)Cc2ccc(F)cc2)cc1 (stereo not drawn)	Pf growth 48h inconclusive
C#CC[N+](C)(C)CCCCCCCC	Pf growth 48h 3.7µM, Pf growth 96h inconclusive
O=c1c(-c2n[nH]c(=S)n2-c2ccccc2)cccn1Cc1cccc(Cl)c1	none
O=Nc1c(O)n(Cc2ccc(Cl)c(Cl)c2)c2ccccc12	Pf growth 48h inconclusive, Pf growth 96h 9.28µM
O=C(Nc1ccc(F)cc1)c1ccccc1F	Cycloheximide cs 42, Shiga inhibitor 114
CCOc1ccc(CNC(=O)c2cccc(NC(=O)C3=C(C)OCCS3)c2)cc1	Cycloheximide cs 17.2, Pf growth 48h inconclusive, Pf growth 96h inconclusive
CCN1CCN(c2ccc(NC(=O)c3ccc(Cl)c(S(=O)(=O)N4CCCC4)c3)cc2)CC1	Pf growth 48h 10µM, Pf growth 96h inconclusive (no result: Cycloheximide cs, Shiga inhibitor)
C#CCCc1ccccc1/C=[N+](/C)[O-]	Pf growth 48h inconclusive (no result: Cycloheximide cs, Shiga inhibitor)
COc1ccccc1NS(=O)(=O)c1cccc(NC(=O)c2ccc3ccccc3n2)c1	Cycloheximide cs 17.2, Pf growth 96h inconclusive
O=C(Nc1ccc(F)cc1)Nc1ccc(NC(=O)c2ccccc2O)cc1	Pf growth 48h 12µM
S=c1[nH]nc(-c2cc(-c3ccccc3)n[nH]2)n1/N=C/c1ccc(Br)s1	none
O=c1c2cc(N3CCOCC3)ccc2[nH]c(=S)n1Cc1ccccn1	Cycloheximide cs 17, Shiga inhibitor active
COc1ccc(C(=O)NC2CCCc3ccccc32)cc1Br (stereo not drawn)	Pf growth 48h inconclusive, Pf growth 96h inconclusive
CCCN(N=Nc1cccc([N+](=O)[O-])c1)c1cccc([N+](=O)[O-])c1	none (no result: Pf growth 96h)
O=C(COc1ccccc1)Nc1ccc(Cl)cn1	Cycloheximide cs 62, Shiga inhibitor 62, Pf growth 48h inconclusive
O=C(Nc1ccc2c(c1)N(Cc1ccccc1)C(=O)c1ccccc1S2)NC1CC1	Pf growth 48h 6.6µM, Pf growth 96h 12µM
O=C(NCC1CCCO1)/C(=C\c1cccc([N+](=O)[O-])c1)NC(=O)c1ccccc1 (stereo not drawn)	none
CC(=O)Nc1ccc(NC(=O)C2CCN(C(=O)NC3CCCCC3)CC2)cc1	Pf growth 96h 5.2µM
Cc1c(C(=O)N2CCN(S(=O)(=O)c3cc(F)ccc3F)CC2)oc2ccccc12	Pf growth 48h inconclusive (no result: Cycloheximide cs, Shiga inhibitor)
O=C(NCc1ccco1)c1ccc(Cn2c(=O)c3sccc3n(Cc3cccc(F)c3)c2=O)cc1	Cycloheximide cs 26, Pf growth 96h 2.6µM (no result: Pf growth 48h)
CC(NC(=O)c1ccc(NC2=NC3CS(=O)(=O)CC3S2)cc1)c1ccccc1 (stereo not drawn)	Pf growth 96h inconclusive
CCCCCCCCCCCCCCCC[N+](C)(C)C	Pf growth 48h 4.1µM, Pf growth 96h 2.9µM (no result: Cycloheximide cs, Shiga inhibitor)
CCOC(=O)C1=C(c2ccccc2)NC(SC)=C(C#N)C1c1cccnc1 (stereo not drawn)	Pf growth 48h inconclusive, Pf growth 96h 12µM
C/C=C(\C)C(=O)NNC(=O)c1sc(-c2ccccc2)nc1C	none
O=c1cc(N2CCCCC2)c(-c2ccccc2)nn1Cc1cccc(Cl)c1	Pf growth 48h inconclusive, Pf growth 96h inconclusive
O=C(/C=C/Nc1ccc([N+](=O)[O-])cc1Br)c1cccc2ccccc12	Cycloheximide cs 20.0
COc1ccc(CCc2nnc(CCC(=O)NCc3cc(C(C)C)no3)o2)cc1	Cycloheximide cs 34.9, Shiga inhibitor 79.9, Pf growth 96h inconclusive
CCOc1ccc(Br)cc1S(=O)(=O)NC1CCCC1	Pf growth 48h inconclusive, Pf growth 96h 8.3µM (no result: Cycloheximide cs, Shiga inhibitor)
CN(C)/C=N/c1ncn(-c2ncc(C(F)(F)F)cc2Cl)n1	Shiga inhibitor 50
CC(C)(C)NS(=O)(=O)c1ccc2nc(NC(=O)c3ccc(N4C(=O)CCC4=O)cc3)sc2c1	Pf growth 48h inconclusive
CN(C)c1ccc(/C=C2/SC(=O)N(CCN=C3NS(=O)(=O)c4ccccc43)C2=O)cc1	Cycloheximide cs 28.9, Shiga inhibitor 63.0
O=c1n(Cc2ccccc2)nc2n1-c1ccccc1SC2	Cycloheximide cs 28, Shiga inhibitor 49, Pf growth 48h inconclusive
Cc1cc(NC(=O)C(=O)c2cn(C)c3ccccc23)no1	Cycloheximide cs 18
COc1ccc(C(=O)/C=C2/c3ccccc3CC(C)(C)N2C)cc1	none
COC(=O)c1cc(-c2c(C)oc3cc(OC)ccc3c2=O)c(C)o1	none (no result: Pf growth 96h)
C#CC[N+]1(CC#Cc2ccc(C)cc2)CCCCC1	Pf growth 48h 1.7µM, Pf growth 96h inconclusive
CCCOc1ccc(CSC(=N)N)cc1C(=O)OC	Pf growth 48h inconclusive, Pf growth 96h inconclusive
O=C(Nc1cccc(S(=O)(=O)N2CCCC2)c1)c1cccc(OC(F)F)c1	Pf growth 48h inconclusive, Pf growth 96h 9.3µM (no result: Cycloheximide cs, Shiga inhibitor)
COc1ccc(OC)c(NC(=O)CSC2=C(C#N)C(c3ccco3)C3=C(CCCC3=O)N2)c1 (stereo not drawn)	Pf growth 48h 9.3µM
C=CCn1nc(-c2ccccc2)c(N2CCCCC2)cc1=O	Pf growth 48h inconclusive, Pf growth 96h inconclusive
C/C(=N\NC(=S)Nc1ccccc1C)C1Cc2ccccc2C(=O)O1 (stereo not drawn)	Cycloheximide cs 40.5, Pf growth 48h inconclusive
Cc1nnc(SCC(=O)Nc2ccc([N+](=O)[O-])cc2)n1C	Pf growth 96h inconclusive
Cc1cc(F)ccc1S(=O)(=O)Nc1ccc(O)c(Sc2ncn[nH]2)c1	none
CC(=O)c1ccc(NC2OC(C)C(O)C(O)C2O)cc1 (stereo not drawn)	none (no result: Pf growth 96h)
CN(C)S(=O)(=O)N1CCC(Oc2ccc(C(=O)NCCc3cscn3)cc2)CC1	Pf growth 96h inconclusive
Brc1ccccc1OCCOc1cccc2cccnc12	Cycloheximide cs 16.4, Shiga inhibitor 68.0
Cc1ccc(N(C(=O)c2snc(C(N)=O)c2N)C(C(=O)NC2CCCC2)c2ccco2)cc1 (stereo not drawn)	Pf growth 48h 13.1µM
CC(C)c1ccc(-c2csc(NC(=O)c3cccs3)c2C(=O)O)cc1	Shiga inhibitor 34
COc1ccc(C(CNC(=O)C(CCSC)NC(=O)c2ccccc2OC)N2CCCCC2)cc1 (stereo not drawn)	Pf growth 48h inconclusive, Pf growth 96h 12µM
CN(Cc1ccco1)C(=O)C1CCCN(c2ncnc3c2nc2n3CCCCC2)C1 (stereo not drawn)	Pf growth 96h inconclusive
CCCN(CCC)[C@@H]1CCc2cccc(O)c2C1	Pf growth 48h 5.2µM, Pf growth 96h 4.1µM
CC1=C(C(=O)Nc2cccc(C(=O)NC3CCCCC3C)c2)SCCO1 (stereo not drawn)	Pf growth 96h 9.28µM
NS(=O)(=O)c1ccc(CCNC(=O)CNC(=O)c2ccccc2F)cc1	none
O=C(Nc1ccc(SC(F)F)cc1)c1ccc(F)cc1	Cycloheximide cs 37, Shiga inhibitor 145
CN(C)S(=O)(=O)c1cccc(C(=O)Nc2ccc(S(=O)(=O)N3CCCC3)cc2)c1	Pf growth 48h 12µM, Pf growth 96h inconclusive
CCn1c(SCC(=O)Nc2nccs2)nnc1-c1ccccc1	none
CCOc1ccccc1CNCCc1ccc2c(c1)OCO2	Pf growth 96h inconclusive
Clc1cc(Br)ccc1OCCOCCOc1cccc2cccnc12	none
